Compound activity from PubChem BioAssay.
CYP2C9 act: CYP2C9 (human) activation; 96,000 compounds, 1.4% hits; P11712; recombinant CYP2C9, luciferin-H conversion, luminescence; hits give high values; factor 1 = untreated enzyme, 0 = blocked; activation factor at 5 µM; AID 1024;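 active = activation factor of 2 or more for CYP2C9 at a 5 µM dose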
CYP2C9 inhib: human CYP2C9 inhibition; CYP2C9 Supersomes, luciferin-H conversion, luminescence; inhibition, % at 5 µM; 96,000 compounds, 20% hits;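 active = blocking of liver enzyme CYP2C9 beyond about 50% at 5 µM, limit read from the data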
CD11b adhes inh: inhibitors of human CD11b/CD18 binding to fibrinogen. K562 CD11b/CD18 adhesion to fibrinogen, ATPlite luminescence; Mn2+ added to activate the integrin. P05107+P11215. AID 1497. inhibition, % at 10 µM. 93,000 compounds, 0.54% hits;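 active = primary inhibition of 50% or more at 10 µM, then 40% or more on retest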
Mac1 fbg enh: increases human CD11b/CD18 adhesion to fibrinogen. P05107+P11215. K562 CD11b/CD18 adhesion to fibrinogen, ATPlite luminescence. activation, % at 10 µM. 93,000 compounds, 0.07% hits. AID 1499;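 active = 10 µM primary screen giving 50% or more activity, confirmed by 40% or more on retest at that dose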
CYP2C19 inhib: inhibitors of human CYP2C19; P33261; CYP2C19 Supersomes, luciferin-H EGE luminescence, 30 min; inhibition, % at 5 µM; 96,000 compounds, 21% hits; AID 778;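 active = CYP2C19 inhibition above a set limit at 5 µM in the primary screen, cut at about 50% in these data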
Target sequence (P33261 whole entry, looked up): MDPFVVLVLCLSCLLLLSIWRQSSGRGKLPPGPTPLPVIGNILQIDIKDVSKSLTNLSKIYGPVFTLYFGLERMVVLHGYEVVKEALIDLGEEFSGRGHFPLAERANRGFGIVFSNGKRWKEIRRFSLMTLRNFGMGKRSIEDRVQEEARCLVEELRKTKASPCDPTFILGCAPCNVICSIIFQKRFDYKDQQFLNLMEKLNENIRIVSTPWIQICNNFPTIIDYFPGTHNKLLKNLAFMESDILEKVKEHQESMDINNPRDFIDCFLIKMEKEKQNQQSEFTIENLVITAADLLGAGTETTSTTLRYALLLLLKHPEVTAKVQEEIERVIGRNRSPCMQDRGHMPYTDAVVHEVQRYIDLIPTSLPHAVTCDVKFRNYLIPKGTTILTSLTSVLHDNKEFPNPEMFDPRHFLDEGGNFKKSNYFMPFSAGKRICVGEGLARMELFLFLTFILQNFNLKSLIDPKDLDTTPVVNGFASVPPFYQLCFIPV
CYP2C19 act: activators of human cytochrome P450 2C19 | P33261 | 96,000 tested, under 10 active | activation factor at 5 µM | AID 1025 | recombinant CYP2C19, luciferin-H EGE luminescence; hits give high values; 0 = fully inhibited enzyme, 1 = untreated enzyme;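 active = activation factor of at least 2 at 5 µM in the primary screen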
Hits are given with their value. Shown are actives, neighbours in structure and some others; about 28% of the full set was active somewhere.

O=C1c2oc3ccccc3c(=O)c2C(c2cccc(F)c2)N1CCCO (configuration not stated) was read as CYP2C9 act inactive, CYP2C9 inhib inactive, CD11b adhes inh inactive, Mac1 fbg enh inactive, CYP2C19 inhib 50.1 and CYP2C19 act inactive.
`CCn1c(-c2cc3ccccc3cc2O)n[nH]c1=S` gave CYP2C9 act inactive, CYP2C9 inhib inactive, CD11b adhes inh inactive, Mac1 fbg enh inactive, CYP2C19 inhib 52 and CYP2C19 act inactive.
Screening O=C(c1cc2nc(-c3ccco3)cc(C(F)(F)F)n2n1)N1CCN(c2ccc(F)cc2)CC1 returned CYP2C9 act inactive, CYP2C9 inhib 63.8, CD11b adhes inh inactive, Mac1 fbg enh inactive, CYP2C19 inhib 81.4 and CYP2C19 act inactive.
For O=C(CN1C(=O)C2(OCCO2)c2ccccc21)c1ccc(Br)cc1 the results were CYP2C9 act inactive, CYP2C9 inhib inactive, CD11b adhes inh inactive, Mac1 fbg enh inactive, CYP2C19 inhib inactive and CYP2C19 act inactive.
CCOC(=O)c1ccc2c(c1)nc(SC/C(O)=C(\C#N)c1nc3ccccc3[nH]1)n2CC was read as CYP2C9 act inactive, CYP2C9 inhib inactive, CD11b adhes inh inactive, Mac1 fbg enh inactive, CYP2C19 inhib inactive and CYP2C19 act inactive.
Screening O=C(CCc1nc(-c2ccccc2F)no1)NC1CCN(Cc2ccccc2)CC1 returned CYP2C9 act inactive, CYP2C9 inhib inactive, CD11b adhes inh inactive, Mac1 fbg enh inactive, CYP2C19 inhib inactive and CYP2C19 act inactive.
For O=S(=O)(c1cc(Cl)ccc1Cl)N1CCCCC1 the results were CYP2C9 act 3.3, CYP2C9 inhib inactive, CD11b adhes inh inactive, Mac1 fbg enh inactive, CYP2C19 inhib 64.6 and CYP2C19 act inactive.
`O=[N+]([O-])c1ccc(Cl)c(/C=N/N2CCN(Cc3ccccc3Cl)CC2)c1` gave CYP2C9 act 2.1, CYP2C9 inhib inactive, CYP2C19 inhib inactive and CYP2C19 act inactive.
C=CCNc1nc2ccccc2nc1NS(=O)(=O)c1cccs1 was read as CYP2C9 act inactive, CYP2C9 inhib 93, CD11b adhes inh inactive, Mac1 fbg enh inactive, CYP2C19 inhib inactive and CYP2C19 act inactive.
Screening COC(=O)CSc1nnc(-c2ccc(OC)cc2OC)o1 returned CYP2C9 act inactive, CYP2C9 inhib inactive, CD11b adhes inh inactive, Mac1 fbg enh inactive, CYP2C19 inhib inactive and CYP2C19 act inactive.
Screening CCOC(=O)N1CCC(Nc2c(-c3ccccc3)c(=O)c2=O)CC1 returned CYP2C9 act inactive, CYP2C9 inhib inactive, CD11b adhes inh inactive, Mac1 fbg enh inactive, CYP2C19 inhib inactive and CYP2C19 act inactive.
`Cc1ccc(-c2nc3cnccn3c2Nc2ccccc2)o1` gave CYP2C9 act inactive, CYP2C9 inhib 76.5, CD11b adhes inh inactive, Mac1 fbg enh inactive, CYP2C19 inhib 82.6 and CYP2C19 act inactive.
Screening CCOc1ccc(Nc2nc(Cc3nnc(SCC(=O)NCc4ccco4)n3CC)cs2)cc1 returned CYP2C9 act inactive, CYP2C9 inhib 55.0, CD11b adhes inh inactive, Mac1 fbg enh inactive, CYP2C19 inhib inactive and CYP2C19 act inactive.
CC(C)(C)n1nnnc1C(c1ccc(Cl)cc1)N1CCCc2ccccc21 (configuration not stated) was read as CYP2C9 act inactive, CYP2C9 inhib 76.3, CD11b adhes inh inactive, Mac1 fbg enh inactive, CYP2C19 inhib 83.5 and CYP2C19 act inactive.
O=C(Nc1ccn(Cc2c(F)c(F)cc(F)c2F)n1)c1ccc(COc2ccc(Cl)cc2Cl)o1 was read as CYP2C9 act inactive, CYP2C9 inhib 99, CD11b adhes inh inactive, Mac1 fbg enh inactive, CYP2C19 inhib 92 and CYP2C19 act inactive.
Screening COc1ccccc1C(c1nnnn1C(C)(C)C)N1CCCc2ccccc21 (configuration not stated) returned CYP2C9 act inactive, CYP2C9 inhib inactive, CYP2C19 inhib inactive and CYP2C19 act inactive.
`CC1=C(C(=O)OC(C)C)C(c2cccc(F)c2)N2C(=O)C(C)SC2=N1` (configuration not stated) gave CYP2C9 act inactive, CYP2C9 inhib 70, CD11b adhes inh inactive, Mac1 fbg enh inactive, CYP2C19 inhib 81 and CYP2C19 act inactive.
Cc1cc(OCCn2cc(/C(N)=N/O)c3ccccc32)ccc1Cl was read as CYP2C9 act inactive, CYP2C9 inhib inactive, CYP2C19 inhib inactive and CYP2C19 act inactive.
`COc1ccc(-c2c3c(=O)n(C)c(=O)n(C)c3cn2-c2cc(OC)ccc2OC)cc1` gave CYP2C9 act inactive, CYP2C9 inhib 63.2, CD11b adhes inh inactive, Mac1 fbg enh inactive, CYP2C19 inhib inactive and CYP2C19 act inactive.
Screening COc1ccc(-n2c(COc3ccccc3)nnc2SCC(N)=O)cc1 returned CYP2C9 act inactive, CYP2C9 inhib inactive, CD11b adhes inh inactive, Mac1 fbg enh inactive, CYP2C19 inhib 63 and CYP2C19 act inactive.
For CCc1nc(SCC(=O)Nc2ccc3c(c2)OCCO3)c2oc3ccccc3c2n1 the results were CYP2C9 act inactive, CYP2C9 inhib 52, CYP2C19 inhib inactive and CYP2C19 act inactive.
Screening CCN(CC)S(=O)(=O)c1ccc(-c2nnc(SCC(=O)N3CCc4ccccc43)o2)cc1 returned CYP2C9 act inactive, CYP2C9 inhib 66, CD11b adhes inh inactive, Mac1 fbg enh inactive, CYP2C19 inhib inactive and CYP2C19 act inactive.
`COc1cccc(CNS(=O)(=O)/C=C/c2ccc3c(c2)OCO3)c1` gave CYP2C9 act inactive, CYP2C9 inhib 69, CD11b adhes inh inactive, Mac1 fbg enh inactive, CYP2C19 inhib 99 and CYP2C19 act inactive.
CCOC(=O)c1sc(NC(C)=O)nc1-c1ccccc1 was read as CYP2C9 act inactive, CYP2C9 inhib inactive, CYP2C19 inhib inactive and CYP2C19 act inactive.
`Cc1noc(C)c1C(=O)OC(C(=O)NC1CCCC1)c1ccc(F)cc1` (configuration not stated) gave CYP2C9 act inactive, CYP2C9 inhib inactive, CD11b adhes inh inactive, Mac1 fbg enh inactive, CYP2C19 inhib inactive and CYP2C19 act inactive.
`COc1ccc(CN(CC2CCCO2)S(=O)(=O)c2ccc(C(=O)O)cc2)cc1OC` (configuration not stated) gave CYP2C9 act inactive, CYP2C9 inhib inactive, CD11b adhes inh inactive, Mac1 fbg enh inactive, CYP2C19 inhib inactive and CYP2C19 act inactive.
CCC(=O)Nc1cccc(NC(=O)c2ccc(Br)cc2)c1 was read as CD11b adhes inh inactive and Mac1 fbg enh inactive.
For Cc1cc(C)nc(N2CCCC(C(=O)NCCc3ccccc3F)C2)n1 (configuration not stated) the results were CYP2C9 act inactive, CYP2C9 inhib inactive, CD11b adhes inh inactive, Mac1 fbg enh inactive, CYP2C19 inhib inactive and CYP2C19 act inactive.
Cn1c(NC(=O)Cc2ccc(F)cc2)cc(=O)n(C)c1=O was read as CYP2C9 act inactive, CYP2C9 inhib inactive, CD11b adhes inh inactive, Mac1 fbg enh inactive, CYP2C19 inhib inactive and CYP2C19 act inactive.
Screening COCCSc1nc2c(c(=O)[nH]c(=O)n2C)n1CCC(C)C returned CYP2C9 act inactive, CYP2C9 inhib inactive, CD11b adhes inh inactive, Mac1 fbg enh inactive, CYP2C19 inhib inactive and CYP2C19 act inactive.
